The values below come from PubChem BioAssay (Tox21).

Structures are written as SMILES. A number with no mark means an inactive call. Results filed as inconclusive are left out. Calls of active or inactive are those of the source. Unless noted, calls come from the whole dose curve.

The nature of test [1]: Nuclear factor erythroid 2-related factor 2/antioxidant responsive element (Nrf2/ARE) small molecule agonists: qHTS cell viability counter screen in human keratinocytes (AID 1919968; active = well fitted curve in the direction sought with a large enough effect in the repeat runs; an effect the other way counts as inactive or inconclusive; note: nearly all actives have a fitted effect of over 55% in size; note: potency is the fitted concentration of half-maximal effect). The procedure, abridged:
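Cytotoxicity was multiplexed with the Nrf2/ARE luciferase assay in the same wells. Stably transfected HaCaT keratinocytes were treated with test compounds for 23 h at 37 C. Cell viability was then measured by CellTiter-Fluor fluorescence.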
(qHTS replaces the single test concentration by a dilution series.)

A short description of test [2]: Nuclear factor erythroid 2-related factor 2/antioxidant responsive element (Nrf2/ARE) small molecule agonists: luciferase reporter gene qHTS assay in human keratinocytes (AID 1919969). Note: nearly all actives have a fitted effect of over 35% in size. Note: potency is the fitted concentration of half-maximal effect. A general note: Reporter assays use an easily measured gene product as a stand-in for the process of interest.
The target in test [3] is Gonadotropin-releasing hormone receptor (Homo sapiens) (UniProt P30968). As to the kind of experiment: Human gonadotropin-releasing hormone receptor (GnRHR) small molecule agonists, calcium flux assay in GnRHR-HEK293 cells (AID 1920063). Note: nearly all actives have a fitted effect of over 35% in size. The procedure, abridged:
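Agonist activity was measured as intracellular calcium flux in HEK293 cells engineered to stably express human GnRHR. After dye loading for 1 hour at 37 C, compounds in DMSO were added and fluorescence was followed for 3 minutes.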

In test [4] the target is KiSS-1 receptor (Homo sapiens) (UniProt Q969F8). As to the kind of experiment: Human kisspeptin (KISS1R) small molecule agonists, calcium flux assay in KISS1R-HEK293 cells (AID 1920064; active = well fitted curve in the direction sought with a large enough effect in the repeat runs; an effect the other way counts as inactive or inconclusive). The procedure, abridged:
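Agonist activity is monitored as intracellular calcium rise in engineered HEK293 cells carrying human KISS1R. Cells are dye-loaded for 1 h at 37 C before compound addition, and fluorescence is recorded for 3 min.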
(Calcium flux is commonly read through the fluorescence of an indicator in the cells.)

Test [5] can be described thus: G protein-coupled receptor (GPCR) small molecule agonists, calcium flux assay: HEK293 wild type cell line counter screen (AID 1920065). The procedure, abridged:
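Seed cells, incubate 18 h (37 C, 5% CO2); add calcium dye, 1 h at 37 C; pin-transfer compounds, ATP control or DMSO; read fluorescence 480/540 nm each second for 3 min.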

A short description of test [6]: p53 small molecule agonists, cell-based qHTS assay with human liver microsomes (AID 1963577).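 Note: p53 response element beta-lactamase reporter cells with liver microsomes plus NADPH.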 The method in brief: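 16 h, 37 C exposure of p53RE-bla cells to compounds with human liver microsomes and NADPH (0.5 mg/mL final each); detection via LiveBLAzer mixture, 2 h dark at room temperature.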
Test [7] can be described thus: p53 small molecule agonists, cell-based qHTS assay with rat liver microsomes (AID 1963578). The method in brief: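 With rat liver microsomes and NADPH present (0.5 mg/mL final each), p53RE-bla cells are treated with compound for 16 h at 37 C. LiveBLAzer detection mixture is then applied for 2 h at room temperature in the dark.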
A short description of test [8]: p53 small molecule agonists, cell-based qHTS assay with human liver microsomes: qHTS cell viability counter screen (AID 1963579). Note: nearly all actives have a fitted effect of over 45% in size. The method in brief: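 In this multiplexed counter screen, the reporter plates were subsequently treated with CellTiter-Glo so that cell viability, reflected by luminescence, could be recorded for p53RE-bla cells dosed 16 h with compounds under microsomal activation (HLM and NADPH).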

Test [9] is described as follows: p53 small molecule agonists, cell-based qHTS assay with rat liver microsomes: qHTS cell viability counter screen (AID 1963580). Note: nearly all actives have a fitted effect of over 45% in size. The procedure, abridged: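 Luminescent ATP readout (CellTiter-Glo, 30 min at room temperature) reports viability of p53RE-bla HCT-116 cells after 16 h at 37 C with test compounds under metabolic activation by rat liver microsomes and NADPH at 0.5 mg/mL final each.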

The nature of test [10]: p53 small molecule agonists, cell-based qHTS assay (AID 1963582; active = well fitted activation curve with a large enough effect in the signal ratio in the repeat runs, not every such curve was filed as active; the % refers to the signal ratio). The procedure, abridged:
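Cells carrying a p53-responsive bla reporter are treated with test compounds for 16 h at 37 C; beta-lactamase activity is then detected with LiveBLAzer B/G FRET substrate after 2 h at room temperature.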

Test [11] concerns the target 5-hydroxytryptamine receptor 2A (Homo sapiens) (UniProt P28223). In words: 5-hydroxytryptamine receptor 2A (HTR2A) small molecule agonists, cell-based qHTS assay (AID 1963587). Note: nearly all actives have a fitted effect of over 30% in size. The method in brief: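 HTR2A-CHO cells, plated 18 h at 37 C/5% CO2, dye-loaded 1 h at 37 C; compounds in DMSO added by pin tool (agonist mode). Intracellular calcium flux read as kinetic fluorescence on FDSS over 2 min at 1 s intervals.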

Test [12] deals with Muscarinic acetylcholine receptor M1 (Homo sapiens) (UniProt P11229). As to the kind of experiment: Cholinergic receptor muscarinic 1 (CHRM1) small molecule antagonists, cell-based qHTS assay (AID 1963588). Note: nearly all actives have a fitted effect of over 40% in size. The procedure, abridged:
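Compounds were tested at 15 concentrations in three independent runs. Dye-loaded CHRM1-CHO cells were exposed 5 min at room temperature before stimulation by acetylcholine added at 50nM. Intracellular calcium was read kinetically on FDSS for 3 min.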

The target is the same in test [13]. In words: Cholinergic receptor muscarinic 1 (CHRM1) small molecule agonists, cell-based qHTS assay (AID 1963589). Note: nearly all actives have a fitted effect of over 35% in size. The procedure, abridged: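 Cells were plated and incubated 18 h at 37 C/5% CO2, loaded with calcium dye for 1 h at 37 C, then treated with compounds in DMSO. Fluorescence was recorded kinetically at 1 sec intervals.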
The target of test [14] is D(2) dopamine receptor (Homo sapiens) (UniProt P14416). As to the kind of experiment: Dopamine D2 receptor (DRD2) small molecule agonists, cell-based qHTS assay (AID 1963594). Note: nearly all actives have a fitted effect of over 35% in size. The procedure, abridged:
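HEK293 cells stably expressing DRD2 were cultured 24 h at 37 C, then given Ro20-1724 (0.1 mM final) and compounds for 10 min at room temperature. NKH477 (200nM) was then added for 30 min. cAMP was read by HTRF.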

The target is the same in test [15]. In words: Dopamine D2 receptor (DRD2) small molecule antagonists, cell-based qHTS assay (AID 1963595; active = well fitted inhibition curve with a large enough effect in the signal ratio in the repeat runs, with a control signal flat; the % refers to the signal ratio). The method in brief: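 Cells were plated and grown for 24 h at 37 °C. Ro20-1724 (0.1 mM final) went in first, then compound for 10 min. NKH477 (200 nM) with quinpirole (12 nM) followed for 30 min at RT, then HTRF detection reagents for 1 h.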
For test [16], the target named is 5-hydroxytryptamine receptor 2A (Homo sapiens) (UniProt P28223). In words: 5-hydroxytryptamine receptor 2A (HTR2A) small molecule antagonists, cell-based qHTS assay (AID 1963586). Note: nearly all actives have a fitted effect of over 45% in size. The procedure, abridged: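 CHO cells stably expressing human HTR2A were plated for 18 h at 37 C, then loaded with calcium dye for 1 h. Compounds were preincubated 5 min at room temperature before DOI (4 nM solution) was added. Kinetic fluorescence was read for 3 min.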

A short description of test [17]: cAMP Responsive Elements (CRE) small molecule antagonists, cell-based qHTS assay (AID 1963591; active = well fitted inhibition curve with a large enough effect in the signal ratio in the repeat runs, not every such curve was filed as active; the % refers to the signal ratio). The method in brief:
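Cells (CRE-bla HEK 293T, DMEM with 10% dialyzed FBS and 25 mM HEPES) are seeded and incubated 18 h. Compounds are added with NKH477 agonist at 0.25 uM final for 3 h, then FRET substrate for 2 h.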

For test [18], the target named is Beta-2 adrenergic receptor (Homo sapiens) (UniProt P07550). In words: Adrenergic beta2 receptor (ADRB2) small molecule antagonists, cell-based qHTS assay (AID 1963592). Note: series mostly up to about 92 µM; nearly all actives have a fitted effect of over 50% in size. The method in brief: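 Assay format: CHO-ADRB2 cells, 18-20hr seeding at 37C/5% CO2, then compound plus 1nM isoproterenol agonist mix for 0.5hr RT. Homogeneous time-resolved fluorescence cAMP detection after 1hr, expressed as 665/615 nm ratio.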

A short description of test [19]: cAMP Responsive Elements (CRE) small molecule agonists, cell-based qHTS assay (AID 1963590). The method in brief:
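Cells carrying a CRE-driven beta-lactamase reporter (HEK 293T) are seeded, incubated overnight (18 h), and treated with test compounds for 3 h at 37 C; reporter activity is then detected with a FRET substrate after 2 h at room temperature.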

A short description of test [20]: p53 small molecule agonists, cell-based qHTS assay: qHTS cell viability counter screen (AID 1963581). Note: nearly all actives have a fitted effect of over 45% in size. The procedure, abridged:
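Viability was counter-screened in parallel with the p53 agonist reporter by measuring intracellular ATP luminescence in the same HCT-116 p53RE-bla wells after 16 h compound treatment at 37 C.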
% is set by controls: 0 for no effect and ±100 for the full control effect.

Chain of D(2) dopamine receptor (Homo sapiens) (P14416 whole entry, looked up): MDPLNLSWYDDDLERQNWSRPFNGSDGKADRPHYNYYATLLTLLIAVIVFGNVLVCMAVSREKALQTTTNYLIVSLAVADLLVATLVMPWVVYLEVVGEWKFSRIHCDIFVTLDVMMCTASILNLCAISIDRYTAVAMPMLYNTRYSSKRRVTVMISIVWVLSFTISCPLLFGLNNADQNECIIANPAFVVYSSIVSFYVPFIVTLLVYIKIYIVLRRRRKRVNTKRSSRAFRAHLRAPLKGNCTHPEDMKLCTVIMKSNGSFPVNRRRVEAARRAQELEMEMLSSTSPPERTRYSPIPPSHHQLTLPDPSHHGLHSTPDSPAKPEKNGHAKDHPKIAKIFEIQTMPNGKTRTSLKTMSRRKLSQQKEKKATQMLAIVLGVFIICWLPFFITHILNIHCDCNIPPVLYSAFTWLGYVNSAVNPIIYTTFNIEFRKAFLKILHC
Chain of Gonadotropin-releasing hormone receptor (Homo sapiens) (P30968 whole entry, looked up): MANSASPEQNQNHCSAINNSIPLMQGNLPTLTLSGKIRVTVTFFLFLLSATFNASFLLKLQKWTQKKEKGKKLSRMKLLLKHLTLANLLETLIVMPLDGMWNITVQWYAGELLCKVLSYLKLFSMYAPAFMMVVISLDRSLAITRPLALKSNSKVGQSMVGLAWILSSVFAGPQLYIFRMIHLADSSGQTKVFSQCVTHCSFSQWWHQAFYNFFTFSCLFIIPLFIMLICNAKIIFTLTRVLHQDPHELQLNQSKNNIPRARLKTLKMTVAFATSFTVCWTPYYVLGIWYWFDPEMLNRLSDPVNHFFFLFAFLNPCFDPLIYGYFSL
Chain of Muscarinic acetylcholine receptor M1 (Homo sapiens) (P11229 whole entry, looked up): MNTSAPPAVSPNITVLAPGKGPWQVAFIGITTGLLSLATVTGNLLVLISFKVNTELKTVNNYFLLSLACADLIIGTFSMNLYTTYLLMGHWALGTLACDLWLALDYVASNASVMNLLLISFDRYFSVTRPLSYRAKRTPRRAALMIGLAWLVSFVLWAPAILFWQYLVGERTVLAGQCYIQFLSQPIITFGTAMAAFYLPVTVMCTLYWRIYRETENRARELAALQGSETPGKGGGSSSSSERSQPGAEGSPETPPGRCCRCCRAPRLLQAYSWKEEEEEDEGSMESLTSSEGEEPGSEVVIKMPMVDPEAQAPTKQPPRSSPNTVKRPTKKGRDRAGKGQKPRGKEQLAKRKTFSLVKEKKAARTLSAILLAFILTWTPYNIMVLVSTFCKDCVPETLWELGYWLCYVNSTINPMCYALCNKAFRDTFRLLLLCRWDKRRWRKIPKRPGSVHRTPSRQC
Chain of KiSS-1 receptor (Homo sapiens) (Q969F8 whole entry, looked up): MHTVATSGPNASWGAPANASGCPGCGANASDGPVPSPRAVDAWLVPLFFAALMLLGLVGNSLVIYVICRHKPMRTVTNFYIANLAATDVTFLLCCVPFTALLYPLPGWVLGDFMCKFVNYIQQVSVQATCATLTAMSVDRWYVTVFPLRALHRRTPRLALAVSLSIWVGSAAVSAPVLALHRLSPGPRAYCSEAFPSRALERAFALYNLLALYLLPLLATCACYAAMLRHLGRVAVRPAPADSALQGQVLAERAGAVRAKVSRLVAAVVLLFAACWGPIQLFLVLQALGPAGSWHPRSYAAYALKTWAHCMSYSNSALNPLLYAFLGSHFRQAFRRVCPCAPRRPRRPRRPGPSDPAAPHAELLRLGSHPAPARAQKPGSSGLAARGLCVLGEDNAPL
Chain of Beta-2 adrenergic receptor (Homo sapiens) (P07550 whole entry, looked up): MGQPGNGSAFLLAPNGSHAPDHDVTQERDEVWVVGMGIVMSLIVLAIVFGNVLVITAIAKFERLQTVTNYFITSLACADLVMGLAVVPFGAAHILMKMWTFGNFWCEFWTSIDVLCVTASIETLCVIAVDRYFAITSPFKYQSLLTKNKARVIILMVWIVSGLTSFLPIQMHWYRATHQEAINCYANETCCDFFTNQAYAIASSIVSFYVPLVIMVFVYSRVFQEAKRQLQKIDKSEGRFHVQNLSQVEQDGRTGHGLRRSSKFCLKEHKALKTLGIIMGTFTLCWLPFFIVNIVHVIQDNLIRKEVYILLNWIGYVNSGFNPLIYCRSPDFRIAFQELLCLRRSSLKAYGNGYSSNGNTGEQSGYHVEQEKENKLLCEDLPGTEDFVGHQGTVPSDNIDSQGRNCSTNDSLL
Chain of 5-hydroxytryptamine receptor 2A (Homo sapiens) (P28223 whole entry, looked up): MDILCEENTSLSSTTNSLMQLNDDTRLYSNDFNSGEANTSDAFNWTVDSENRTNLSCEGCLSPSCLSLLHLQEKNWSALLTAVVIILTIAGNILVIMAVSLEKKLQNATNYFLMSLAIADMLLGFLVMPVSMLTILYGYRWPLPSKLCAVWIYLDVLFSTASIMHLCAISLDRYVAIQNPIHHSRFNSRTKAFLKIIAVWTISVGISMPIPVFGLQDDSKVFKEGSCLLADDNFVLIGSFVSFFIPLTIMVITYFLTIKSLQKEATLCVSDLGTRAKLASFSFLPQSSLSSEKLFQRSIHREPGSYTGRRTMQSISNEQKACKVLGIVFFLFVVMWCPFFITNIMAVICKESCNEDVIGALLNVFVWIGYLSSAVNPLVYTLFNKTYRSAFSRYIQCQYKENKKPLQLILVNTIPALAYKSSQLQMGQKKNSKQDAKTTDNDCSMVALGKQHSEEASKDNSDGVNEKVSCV

As for `C[C@]12C=CC(=O)C=C1CC[C@@H]1[C@@H]2CC[C@@]2(C)[C@H]1CC[C@]2(C)O`, the Potency entry in test [1], in [2], in test [3], in test [4], in [5] and in [6] was “inactive” throughout. Besides, the Potency result in [7], in [8], in test [9], in test [10], in test [11] and in test [12] was “inactive” throughout. Also, the Potency entry in test [13], in [14] and in [15] was “inactive” in each case.
`CC1=C2C[C@H]3[C@@H](CC=C4C[C@@H](O)CC[C@@]43C)[C@@H]2CC[C@]12O[C@@H]1C[C@H](C)CN[C@H]1[C@H]2C`: the Potency in test [1] is 11.9 µM (active). In addition, the Potency result in [2], in [3], in test [4], in [5], in [6] and in test [7] was “inactive” throughout. Further, the Potency result in test [8], in test [9], in [10], in test [16], in test [13] and in test [17] was “inactive” each time. Besides, the Potency entry in test [18] and in [14] was “inactive” in each case.
In the case of `CSc1nc(N=[N+]=[N-])nc(NC(C)C)n1`, the Potency entry in [1], in [2], in test [3], in test [4], in test [5] and in test [6] was “inactive” each time. Also, the Potency entry in test [7], in test [8], in test [9], in [10], in [16] and in test [11] was “inactive” each time. Moreover, the Potency entry in [12], in [13], in [19], in test [18], in test [14] and in test [15] was “inactive” in each case.
Consider `N#CNC#N`, for which the Potency result in [1], in test [2], in test [3], in [4], in test [5] and in test [6] was “inactive” in each case. In addition, the Potency result in test [7], in test [8], in [9], in [10], in test [11] and in test [12] was “inactive” throughout. The Potency result in test [13], in [19], in test [17], in [18], in [14] and in test [15] was “inactive” in each case.
For `CC(=O)CCc1ccc2c(c1)OCO2`, the Potency entry in [1], in [2], in test [3], in test [4], in test [5] and in test [6] was “inactive” in each case. The Potency result in test [7], in test [8], in [20], in test [10], in test [16] and in [11] was “inactive” each time. For the same molecule, the Potency entry in test [12], in test [13], in test [19], in [17], in test [18] and in [14] was “inactive” each time. In addition, the Potency result in test [15] is “inactive”.
On to `CCCCCCC(=O)CCCCCC/C=C/C[C@@H](O)[C@H](O)[C@@](N)(CO)C(=O)O`, for which the activity change, negative = cytotoxicity was -1.3% [at 19 µM] in test [1], 0.682% [at 13.5 µM] in [8] and -0.611% [at 13.5 µM] in test [9]. In test [2], the activity, positive = activation was -3.71% [at 19 µM]. Moreover, the activity change in test [3] is 0.629% [at 11.8 µM, stronger effect = higher value]. The activation in test [4] was 0.0857% [at 15.8 µM]; in test [5] it was 0.714% [at 11.8 µM]; in [6] it was 4.34% [at 13.5 µM]; in test [7], 0.608% [at 13.6 µM]; in test [10], 0.605% [at 13.5 µM]; in test [11], 2.62% [at 15.9 µM]. Besides, the activation in [19] is 3.57% [at 19 µM]. Further, the activity, negative = inhibition in test [16] is 87.4% [at 12.7 µM]; in test [12], 3.07% [at 12.6 µM]. The activity change, negative = inhibition in test [17] is -12.2% [at 18.9 µM]; in test [18], 9.53% [at 19 µM]; in test [15] it was 0.928% [at 18.9 µM].
Take `Nc1cc(Cl)ccc1O`: the Potency result in test [1], in test [3], in test [4], in test [5], in test [6] and in test [7] was “inactive” in each case. The Potency result in test [8], in test [9], in [16], in [11], in test [12] and in test [13] was “inactive” in each case. The Potency entry in [19], in test [17], in [14] and in [15] was “inactive” throughout. Further, in test [2], the Potency was 52.7 µM (active).
For `CCCCOC(C)=O`, the Potency entry in test [1], in test [2], in [3], in test [4], in [5] and in test [6] was “inactive” in each case. For the same molecule, the Potency entry in test [7], in [8], in [9], in test [10], in test [16] and in test [11] was “inactive” each time. Besides, the Potency entry in test [12], in test [13], in [19], in [17], in test [18] and in test [14] was “inactive” throughout. Also, the Potency result in test [15] was “inactive”.
